Where “and” joins values, the source holds several entries; their conditions need not be identical. Equal values may be shown once. Calls of active or inactive are those of the source. Rule for the calls: active = hit-call score of the fitted dose curve at least 0.9, where 1 is the maximum; inactive = score below 0.9.
Each compound was assayed on cysteine-aspartic acid protease (CASP8), CASP8 (gene 841) (assay: LTEA_HepaRG_CASP8: Life Technologies and Expression Analysis (LTEA) Assay for cysteine-aspartic acid protease (CASP8) using HepaRG (AID 2283480)). Conditions: mRNA level, 48 h; actives raise or lower the signal.
Protocol: LTEA_HepaRG is a cell based, multiplexed-readout assay that uses HepaRG, a human liver cell line, with measurements taken at 48 hours after chemical dosing on a 96-well plate.LTEA_HepaRG_CASP8 is one of 102 assay component(s) measured in the LTEA HepaRG cell culture assay. It is a marker of Cell proliferation, survival, death.Data from the assay component LTEA_HepaRG_CASP8 was analyzed into 1 endpoint. This assay endpoint, LTEA_HepaRG_CASP8, was analyzed with bidirectional fitting relative to DMSO as the negative control and baseline of activity. Using a type of inducible reporter, measures of mRNA induction for gain or loss-of-signal activity can be used to understand regulation of transcription factor activity. To generalize the intended target to other relatable targets, this assay endpoint is annotated to the protease intended target family, where the subfamily is cysteine protease.
A total of 1060 chemcials from the ToxCast library were tested in eight-point concentration-response experiments. Cell culture and cytotoxicity assays were conducted at Thermo Fisher Scientific's Custom Services facility (Madison, WI). A single lot of human HepaRG cells (Thermo Fisher Scientific, Frederick, MD) was used for the cell culture experiments. 96-well format collagen type I coated plates of human HepaRG cells were prepared using established methods. Briefly, cryopreserved HepaRG cells were thawed, plated at a density of approximately 100,000 cells/well in HepaRG Thaw, Plate, and General Purpose media (HPRG770, Thermo Fisher Scientific), and incubated for 48 hours. 0.5% DMSO was selected as vehicle control to balance the requisite need of DMSO in HepaRG cultures to maintain differentiation (for example, baseline metabolism, proportions of hepatocytes vs. cholangiocytes), while enabling further hepatic receptor pathway activation (for example, PXR and CAR) in response to chemical exposure. 48 hours after plating, the culture medium was replaced with HepaRG Serum-Free Incudtion Media. Cells were exposed to each test chemical in duplicate and maintained in CO2 incubators for another 48 hours. Chemical plates were thawed to room temperature and 200x concentrations of treatment groups were prepared. 8-point conentration-reponse curves were made with the highest exposure at 100 uM, followed by half-log dilutions, all in 0.5% DMSO. Each test plate contained variouse controls, induction positive controls (1mM phenobarbital), cytotoxicity positive controls ([…] aflatoxin B1), vehicle controls (0.5% DMSO), and total lysis controls (0.5% DMSO). Cell morphology images were taken using an Essen IncuCyte FLR automated microscope, with six 96-well plates imaged in about 24 minutes. Images were captured and exported and JPEG files. Spent culture media was transfered to black-well plates for the LDH assay, and remaining media was sorted at -80 C for later use. Cells were treated with RLT buffer and frozen until shipped for gene expression analysis. Total RNA was isolated from the cell suspension in 75 uL of Buffer RLT (Qiagen, Germantown, MD 20874) by Quintiles/Expression Analysis (Durham, NC) using a custom isolation procedure. Total RNA from each plate well was transferred to a preamplification plate. Fluidigm's 96.96 Dynamic ArrayTM (Fluidigm, Amsterdam, the Netherlands) technology was used for gene expression analyses by quantitative reverse transcription polymerase chain reaction (qRT-PCR, performed by Quintiles/Expression Analysis, Durham, NC)89. Standard TaqManTM Assays (Applied Biosystems/ThermoFisher Scientific, Foster City, CA) were used to assess the expression of 93 genes selected based on their selectivity and sensitivity to important hepatic receptors known to be modulated by environmental chemicals; importance in human hepatocyte functionality; and hepatotoxicity. […]

Compound | outcome | AC50
CCCN(CCC)C(=O)SCC | inactive | –
S=C([S-])NCCNC(=S)[S-].[Mn+2] | – | 3.99 µM (active)
COc1c(Cl)ccc(Cl)c1C(=O)O | inactive | –
CCOC(=O)NCCOc1ccc(Oc2ccccc2)cc1 | inactive | –
CCOC(=O)c1ccc(O)cc1 | inactive | –
Oc1ccc(C(c2ccc(O)cc2)C(Cl)(Cl)Cl)cc1 | – | 88.4 µM (active)
CC(C)(c1ccc(O)cc1)c1ccc(O)cc1 | inactive | –
O=C(O)C1(C(=O)Nc2ccc(Cl)cc2Cl)CC1 | inactive | –
CCC(C)OC(=O)N1CCCCC1CCO (stereo not given) | inactive | –
Cc1nn(C)c(Oc2ccccc2)c1C=NOCc1ccc(C(=O)OC(C)(C)C)cc1 | inactive | –
CCCOC(=O)c1ccc(C(=O)OCCC)nc1 | inactive | –
CC(=O)S[C@@H]1CC2=CC(=O)CC[C@]2(C)[C@H]2CC[C@@]3(C)[C@@H](CC[C@@]34CCC(=O)O4)[C@H]12 | inactive | –
CCCCOC(=O)[C@@H](C)Oc1ccc(Oc2ccc(C(F)(F)F)cn2)cc1 | inactive | –
C[C@]12C[C@H](O)[C@H]3[C@@H](CCC4=CC(=O)CC[C@@]43C)[C@@H]1CC[C@@H]2C(=O)CO | inactive | –
CCCCC(CC)CN1C(=O)C2C3C=CC(C3)C2C1=O (stereo not given) | inactive | –
N[C@@H](Cc1cc(I)c(Oc2ccc(O)c(I)c2)c(I)c1)C(=O)O | inactive | –
COC(=O)c1ccc(I)cc1S(=O)(=O)NC(=O)Nc1nc(C)nc(OC)n1 | inactive | –
CCN(Cc1c(F)cccc1Cl)c1c([N+](=O)[O-])cc(C(F)(F)F)cc1[N+](=O)[O-] | inactive | –
CCNc1nc(N)nc(Cl)n1 | inactive | –
CCN(CC)C(=O)c1cccc(C)c1 | inactive | –

Compound | outcome | AC50
CCCCCCC(C)OC(=O)COc1nc(F)c(Cl)c(N)c1Cl (stereo not given) | inactive | –
O=C(O)c1ccccc1 | inactive | –
CCCCOCCOCCOCc1cc2c(cc1CCC)OCO2 | inactive | –
C=CCOC(Cn1ccnc1)c1ccc(Cl)cc1Cl (stereo not given) | – | 84 µM (active)
c1ccc2[nH]c(-c3cscn3)nc2c1 | inactive | –
C#CCOC(=O)[C@@H](C)Oc1ccc(Oc2ncc(Cl)cc2F)cc1 | inactive | –
S=C(S)NCCNC(=S)S.[Mn+2].[S-]C([S-])=NCCN=C([S-])[S-].[Zn+2] | – | 1.18 µM (active) and 2.18 µM (active) and 1.55 µM (active)
O=C(c1ccccc1)C1CCCCC1 | inactive | –
CCCCCOC(=O)COc1cc(N2C(=O)C3=C(CCCC3)C2=O)c(F)cc1Cl | inactive | –
OB(O)O | inactive | –
C#C[C@]1(O)CC[C@H]2[C@@H]3CCC4=CC(=O)CC[C@@H]4[C@H]3CC[C@@]21CC | inactive | –
CC(=O)[C@H]1CC[C@H]2[C@@H]3CCC4=CC(=O)CC[C@]4(C)[C@H]3CC[C@]12C | – | 82.2 µM (active)
c1ccc(Nc2ccccc2)cc1 | inactive | –
CCCOC(=O)NCCCN(C)C | inactive | –
CC1(C)C(C=C(Cl)Cl)C1C(=O)OCc1cccc(Oc2ccccc2)c1 (stereo not given) | inactive | –
CCOC(=O)C(C)Oc1ccc(Oc2nc3ccc(Cl)cc3o2)cc1 (stereo not given) | inactive | –
C[C@]12CC[C@@H]3c4ccc(O)cc4C[C@@H](CCCCCCCCCS(=O)CCCC(F)(F)C(F)(F)F)[C@H]3[C@@H]1CC[C@@H]2O (stereo not given in full) | inactive | –
O=C(Nc1ccc([N+](=O)[O-])cc1Cl)c1cc(Cl)ccc1O | – | 12 µM (active)
CSC(=O)c1cccc2nnsc12 | inactive | –
CCCCC(CC)COC(=O)c1ccccc1C(=O)O (stereo not given) | inactive | –

Reference: PubChem BioAssay (EPA / NIEHS)
